RORg inh – qHTS for inhibitors of ROR gamma transcriptional activity; Drosophila S2 Gal4-RORgamma UAS-luciferase reporter, 20 h; Nuclear receptor ROR-gamma (Mus musculus), P51450; Potency, µM (highest dose often 53.6 µM), for inactives: top-dose activity change, negative = inhibition, usual class: inhibitors; actives 5.4% (n = 310,000); also: nearly all actives have a fitted effect of over 60% in size
Target sequence (P51450 whole entry, looked up, the tested form may be a part): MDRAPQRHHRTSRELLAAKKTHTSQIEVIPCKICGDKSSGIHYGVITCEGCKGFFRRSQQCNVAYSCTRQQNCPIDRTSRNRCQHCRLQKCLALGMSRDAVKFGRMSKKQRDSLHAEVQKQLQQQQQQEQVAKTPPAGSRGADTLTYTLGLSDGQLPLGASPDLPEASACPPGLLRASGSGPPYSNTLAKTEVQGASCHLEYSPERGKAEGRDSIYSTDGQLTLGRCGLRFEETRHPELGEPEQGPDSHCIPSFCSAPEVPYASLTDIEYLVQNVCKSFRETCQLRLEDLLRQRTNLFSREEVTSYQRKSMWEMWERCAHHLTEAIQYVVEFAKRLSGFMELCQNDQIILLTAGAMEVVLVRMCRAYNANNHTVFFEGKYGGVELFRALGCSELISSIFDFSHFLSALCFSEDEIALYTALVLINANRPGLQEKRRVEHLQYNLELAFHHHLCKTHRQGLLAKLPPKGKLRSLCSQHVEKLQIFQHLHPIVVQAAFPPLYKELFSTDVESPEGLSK
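Luminescence from a UAS-regulated Photinus luciferase reporter in stably transfected Drosophila Schneider cells is measured; decreased signal marks ROR gamma inhibition. Fusion expression is induced by 700 uM copper sulfate for 20 hr.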
ELG1 DNA repair – qHTS screen for small molecules that inhibit ELG1-dependent DNA repair in human embryonic kidney (HEK293T) cells expressing luciferase-tagged ELG1 | HEK293T ELG1-luciferase reporter, luminescence, 16 h; DNA damage induced by 5-fluorouridine | Potency, µM (series often up to 46.1 µM), without a hit: at the top dose activity change, negative = inhibition, usual class: inhibitors | actives 2.3% (n = 330,000) | AID 504467, 2011; also: nearly all actives have a fitted effect of over 55% in size
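In this reporter screen, reduction of luminescence relative to DMSO vehicle indicated activity. Compounds and 5-fluorouridine were added together to 2,000 cells per well, incubated for 16 hr at 37 °C, then developed with ONE-Glo.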
12-LOX inh – Primary qHTS assay for inhibitors of human arachidonate 12S-lipoxygenase (ALOX12): Round 2; Potency, µM (top dose mostly 108 µM), without a hit: top-dose activity change, negative = inhibition, usual class: inhibitors; actives 1.1% (n = 580,000); purified 12hLO, xylenol orange hydroperoxide absorbance; AID 1671190, 2021; Polyunsaturated fatty acid lipoxygenase ALOX12 (Homo sapiens), P18054
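Hydroperoxide product was detected by ferrous iron/xylenol orange as the 573 to 405 nm absorbance ratio. Arachidonic acid at 40 uM (final) was turned over for 30 min at room temperature by 150 nM human 12hLO, pH 7.0 Hepes buffer, after 15 min compound preincubation.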
TDP1 cell CPT – qHTS for Inhibitors of human tyrosyl-DNA phosphodiesterase 1 (TDP1): qHTS in cells in presence of CPT | chicken DT40 Tdp1-/-;hTDP1 cells + 20 nM CPT, ATP luminescence, 48 h | Potency, µM (titrated, usually from 46.2 µM), inactives show top-dose activity change, negative = growth inhibition, hits mostly inhibitors | actives 12% (n = 420,000); also: nearly all actives have a fitted effect of over 55% in size
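Chicken DT40 Tdp1-/- cells complemented with human TDP1, 400 cells/well, exposed to compounds plus 20 nM camptothecin for at least 48 h at 37 C; viability read as ATP content by CellTiter-Glo luminescence.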
Gal4-VP16 FLuc – VP16 counterscreen qHTS for inhibitors of ROR gamma transcriptional activity; Drosophila S2 Gal4-VP16 UAS-luciferase, luminescence, 20 h; Potency, µM (series often up to 53.6 µM), for the others: top-dose activity, negative = inhibition, most hits filed as inhibitors; actives 3.5% (n = 310,000); AID 2546, 2010;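 also: Gal4-VP16 expression switched on by copper sulfate through the metallothionein promoter; nearly all actives have a fitted effect of over 50% in size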
TDP1 cell noCPT – qHTS for Inhibitors of human tyrosyl-DNA phosphodiesterase 1 (TDP1): qHTS in cells in absence of CPT. DT40 Tdp1-/- hTDP1 cells, no CPT, ATP luminescence, 48 h. Potency, µM (doses to about 46.2 µM), for the others: at the top dose activity change, negative = growth inhibition, usual class: inhibitors. actives 15% (n = 420,000); also: nearly all actives have a fitted effect of over 55% in size
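Seeded 400 DT40-hTDP1 cells/well (vehicle DMSO, no 20 nM CPT); pinned compounds; ≥48 hr at 37 °C; CellTiter-Glo luminescence as viability measure.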
Active calls of the source: *; ? = inconclusive; . = no result shown; [ ] = remark or other dose. Only some compounds are listed: those with a hit (about 15% of all), similar ones and a draw of the others. Calls follow the shape of the dose curve; as a rule, active = well fitted curve in the direction sought with a large enough effect; inconclusive = small, poorly fitted or top-dose-only effect, or another doubt; inactive = no such curve, though single readings can be large; an effect the other way counts as inactive or inconclusive. % is scaled to controls: 0 for no effect and ±100 for the full control effect; potency is read from the fitted curve at half-maximal effect.

SMILES	RORg inh	ELG1 DNA repair	12-LOX inh	TDP1 cell CPT	Gal4-VP16 FLuc	TDP1 cell noCPT
COc1cc(C(=O)/C=C/c2ccccc2Br)ccc1OCC(=O)O	.	.	-11%	.	.	.
O=C(CSc1cc(Cl)ccc1Cl)NC1CCS(=O)(=O)C1 (centres undefined)	.	.	-7%	.	.	.
CC(C)C(=O)Nc1ccc(C(=O)c2ccccc2)cc1	49%	?	0%	18µM*	21%	21µM*
O=C(N[C@@H]1CN(Cc2ccoc2)C[C@H]1CO)c1cccnc1	.	.	73%	.	.	.
COC(=O)C1C(=O)c2c([nH]c(C(=O)OC3CCCCC3)c2C)CC1C (centres undefined)	1%	?	469%	?	1%	?
O=C(NCc1cccnc1N1CCOCC1)c1cnn(-c2ccc(F)cc2)c1-n1cccc1	.	.	12%	.	.	.
C/C=C(/C)C(=O)O[C@@H]1c2c(ccc3ccc(=O)oc23)OC(C)(C)[C@@H]1OC(=O)/C(C)=C\C	?	-5%	1%	16µM*	?	9.2µM*
CCOc1ccc(NS(=O)(=O)c2ccc3[nH]cc(C(=O)NC(C)CC)c(=O)c3c2)cc1 (centres undefined)	-14%	11%	0%	?	12%	21µM*
C=CCc1cccc(/C=N/NC(=O)CCC(=O)Nc2ccc(C)cc2)c1O	1.6µM*	-32%	13%	15µM*	?	10µM*
O=C(CSc1nc2ccccc2s1)Nc1cc(C(F)(F)F)ccc1Cl	.	.	-2%	.	.	.
CN(C)CCC(=O)c1ccc(Cl)cc1	1%	12%	-17%	2.6µM*	?	4.6µM*
COc1ccc(Cl)cc1NC(=O)C(C)N1CCN(c2ccccn2)CC1 (centres undefined)	23%	?	-3%	?	-2%	18µM*
N#Cc1nc(-c2ccccc2Cl)oc1N1CCOCC1	-19%	15%	-5%	?	-4%	?
Cc1cccc(Nc2nc(-c3ccc(O)c(O)c3)cs2)n1	4.5µM*	?	28µM*	2.1µM*	5.6µM*	1.6µM*
COC(=O)[C@]12CCCCC=C1N(Cc1ccc3c(c1)OCO3)C(=O)[C@H](CC(=O)NCCc1ccccc1OC)C2	.	.	1%	23µM*	.	18µM*
COc1ccc(/C=C/C(=O)Nc2c(C)nn(C)c2C)cc1COc1ccc(Cl)cc1Br	?	?	6%	18µM*	-16%	?
CCNC(=O)NC1(CCOC)CCN(C(=O)Cc2cccc(OC)c2)CC1	.	.	12%	.	.	.
COc1cc(OC)cc(-c2c(-c3cccs3)c3cc(-c4ccc(OC)c(OC)c4)ccc3n2C)c1	.	-11%	2%	9.2µM*	.	?
CCc1ccc(CN(C)C(=O)c2cc(COc3cc(C)c(Cl)c(C)c3)on2)nc1	15%	-2%	-14%	16µM*	6%	?
O=C(c1ccc(-c2ccc(Cl)cc2)o1)N1CCN(c2ccc([N+](=O)[O-])cc2Cl)CC1	?	?	-6%	5.2µM*	-1%[0.365 µM]	2.6µM*
COc1ccccc1N(C)C(=O)Cc1noc2ccccc12	.	.	4%	.	.	.
COc1ccc(/C=C/C(=O)c2cc(Cl)ccc2O)c(OC)c1	14%	?	-18%	?	29%	?

High-throughput results (PubChem)
